Source: PubChem BioAssay AID1159580 (chemical genetic matrix, 2015)
Screen size: about 5,500 compounds; about 2,000 (36%) were called active. Inconclusive results (about 18%) are left out. No stated cut-off is given here; in the data, active means normalized growth mostly below about 0.91 (no sharp cut-off); inconclusive means no clear call, values can overlap the other calls; inactive means mostly above about 0.92. Some of the results follow.

Assay: chemical genetic growth profiling, strain panel (AID 1159580);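 further: tested at 20 µM; growth read once vehicle control cultures reached saturation at 30 °C; 1 = growth at the plate median or of vehicle wells; lower values mean less growth of the strain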
Conditions: S. cerevisiae deletion strains, growth OD
[1] = locus YAL021C, strain ccr4, active compounds read low
[2] = locus YAL026C, strain drs2, active compounds read low
[3] = locus YAL030W, strain snc1, active compounds read low
[4] = locus YBL061C, strain skt5, active compounds read low
[5] = locus YBR009C, strain hhf1, active compounds read low
[6] = locus YBR023C, strain chs3, active compounds read low
[7] = locus YBR171W, strain sec66, active compounds read low
[8] = locus YBR231C, strain swc5, active compounds read low
[9] = locus YBR279W, strain paf1, active compounds read low
[10] = locus YCL011C, strain gbp2, active compounds read low
[11] = locus YCL016C, strain dcc1, active compounds read low
[12] = locus YCL061C, strain MRC1, active compounds read low
[13] = locus YCL069W, strain vba3, active compounds read low
[14] = locus YCR088W, strain abp1, active compounds read low
[15] = locus YDL005C, strain med2, active compounds read low
[16] = locus YDL040C, strain nat1, active compounds read low
[17] = locus YDR001C, strain nth1, active compounds read low
[18] = locus YDR069C, strain doa4, active compounds read low
[19] = locus YDR137W, strain rgp1, active compounds read low
[20] = locus YDR159W, strain sac3, active compounds read low
[21] = locus YDR297W, strain sur2, active compounds read low
[22] = locus YDR334W, strain swr1, active compounds read low
[23] = locus YDR335W, strain msn5, active compounds read low
[24] = locus YDR392W, strain spt3, active compounds read low
[25] = locus YEL003W, strain gim4, active compounds read low
[26] = locus YEL037C, strain rad23, active compounds read low
[27] = locus YEL061C, strain CIN8 (second series), active compounds read low
[28] = locus YER015W, strain faa2, active compounds read low
[29] = locus YER016W, strain bim1, active compounds read low
[30] = locus YER111C, strain swi4, active compounds read low
[31] = locus YER155C, strain BEM2 (second series), active compounds read low
[32] = locus YFR010W, strain ubp6, active compounds read low
[33] = locus YGL167C, strain pmr1, active compounds read low
[34] = locus YGL173C, strain kem1, active compounds read low
[35] = locus YGL227W, strain vid30, active compounds read low
[36] = locus YGL240W, strain doc1, active compounds read low
[37] = locus YGL253W, strain hxk2, active compounds read low
[38] = locus YHR013C, strain ard1, active compounds read low
[39] = locus YHR027C, strain rpn1, active compounds read low
[40] = locus YHR142W, strain chs7, active compounds read low
[41] = locus YJL092W, strain hpr5, active compounds read low
[42] = locus YJL095W, strain BCK1 (second series), active compounds read low
[43] = locus YJL115W, strain asf1, active compounds read low
[44] = locus YJL129C, strain trk1, active compounds read low
[45] = locus YJL154C, strain vps35, active compounds read low
[46] = locus YJL164C, strain tpk1, active compounds read low
[47] = locus YJL166W, strain qcr8, active compounds read low
[48] = locus YJL187C, strain SWE1, active compounds read low
[49] = locus YKL160W, strain elf1, active compounds read low
[50] = locus YKR026C, strain gcn3, active compounds read low
[51] = locus YKR091W, strain srl3, active compounds read low
[52] = locus YLL001W, strain dnm1, active compounds read low
[53] = locus YLL026W, active compounds read low
[54] = locus YLL041C, strain sdh2, active compounds read low
[55] = locus YLR027C, strain aat2, active compounds read low
[56] = locus YLR221C, strain rsa3, active compounds read low
[57] = locus YLR258W, strain gsy2, active compounds read low
[58] = locus YLR262C, strain YPT6 (second series), active compounds read low
[59] = locus YLR320W, strain mms22, active compounds read low
[60] = locus YLR342W, strain FKS1, active compounds read low
[61] = locus YLR357W, strain rsc2, active compounds read low
[62] = locus YLR370C, strain arc18, active compounds read low
[63] = locus YLR384C, strain iki3, active compounds read low
[64] = locus YML120C, strain ndi1, active compounds read low
[65] = locus YMR125W, strain sto1, active compounds read low
[66] = locus YMR129W, active compounds read low
[67] = locus YMR205C, strain PFK2, active compounds read low
[68] = locus YMR231W, strain pep5, active compounds read low
[69] = locus YNL071W, strain lat1, active compounds read low
[70] = locus YNL209W, strain ssb2, active compounds read low
[71] = locus YNL248C, strain rpa49, active compounds read low
[72] = locus YNL322C, strain KRE1 (second series), active compounds read low
[73] = locus YNR049C, strain mso1, active compounds read low
[74] = locus YOR001W, strain rrp6, active compounds read low
[75] = locus YOR070C, strain gyp1, active compounds read low
[76] = locus YOR080W, strain dia2, active compounds read low
[77] = locus YOR083W, strain WHI5, active compounds read low
[78] = locus YOR106W, strain vam3, active compounds read low
[79] = locus YOR265W, strain rbl2, active compounds read low
[80] = locus YOR270C, strain vph1, active compounds read low
[81] = locus YOR290C, strain snf2, active compounds read low
[82] = locus YPL051W, strain arl3, active compounds read low
[83] = locus YPL078C, strain atp4, active compounds read low
[84] = locus YPL106C, strain sse1, active compounds read low
[85] = locus YPL240C, strain hsp82, active compounds read low

Measured: normalized growth

O=c1cc(-c2ccc(O)c(O)c2)oc2ccccc12
inactive: [1] 0.999 | [2] 0.964 | [3] 0.986 | [4] 0.965 | [5] 0.933 | [6] 0.961 | [7] 0.97 | [8] 0.924 | [9] 0.977 | [10] 0.956 | [11] 0.969 | [12] 0.965 | [13] 0.996 | [14] 0.997 | [15] 0.998 | [16] 0.989 | [17] 0.994 | [19] 0.985 | [20] 0.971 | locus YDR195W, strain ref2 1.02 | [21] 0.971 | [22] 0.976 | [23] 0.995 | [24] 0.954 | [25] 0.946 | [26] 0.984 | [27] 0.989 | [28] 0.955 | [29] 0.991 | [30] 0.962 | [31] 0.926 | [32] 0.947 | [33] 0.98 | [34] 0.936 | [35] 0.991 | [36] 1.01 | [37] 0.963 | [38] 0.983 | [39] 0.966 | [40] 0.962 | [41] 0.983 | [42] 0.976 | [43] 0.991 | [44] 0.978 | [45] 0.996 | [46] 0.942 | [47] 0.932 | [48] 0.982 | [49] 0.974 | [50] 0.972 | [51] 1 | [52] 0.965 | [53] 0.987 | [54] 0.99 | [55] 0.943 | [56] 0.927 | [57] 0.967 | [58] 0.934 | [59] 0.943 | [60] 0.961 | [61] 0.927 | [62] 0.993 | [63] 0.981 | [64] 0.978 | [65] 0.991 | [66] 0.99 | [67] 0.982 | [68] 0.961 | [69] 0.965 | [70] 0.932 | [71] 0.986 | [72] 0.989 | [73] 0.992 | [74] 0.928 | [75] 0.956 | [76] 0.986 | [77] 0.959 | [79] 1.01 | [80] 0.83 | [81] 0.968 | [82] 0.926 | [83] 0.985 | [84] 0.938 | [85] 0.99
active: [18] 0.893 | [78] 0.867

O=c1cc(-c2cccc(O)c2)oc2ccc(O)cc12
inactive: [1] 0.959 | [2] 0.946 | [3] 0.957 | [4] 0.952 | [5] 0.934 | [6] 0.947 | [7] 0.956 | [8] 0.939 | [9] 0.962 | [10] 0.933 | [11] 0.952 | [12] 0.949 | [13] 0.969 | [14] 0.962 | [15] 0.951 | [16] 0.971 | [17] 0.943 | [18] 0.946 | [20] 0.975 | locus YDR195W, strain ref2 1.06 | [21] 0.953 | [22] 0.924 | [23] 0.938 | [24] 0.873 | [25] 0.943 | [26] 0.964 | [27] 0.951 | [28] 0.936 | [29] 0.944 | [30] 0.956 | [31] 0.925 | [32] 0.962 | [33] 0.942 | [34] 0.941 | [35] 0.953 | [36] 0.91 | [37] 0.952 | [38] 0.953 | [39] 0.955 | [40] 0.885 | [41] 0.953 | [42] 0.942 | [43] 0.947 | [44] 0.903 | [45] 0.962 | [46] 0.947 | [47] 0.95 | [48] 0.936 | [49] 0.936 | [50] 0.948 | [51] 0.952 | [52] 0.945 | [53] 0.947 | [54] 0.951 | [55] 0.938 | [57] 0.939 | [59] 0.923 | [60] 0.983 | [61] 0.906 | [62] 0.933 | [63] 0.951 | [64] 0.952 | locus YMR058W, strain fet3, active compounds read low 0.942 | [65] 0.959 | [66] 0.983 | [67] 0.944 | [68] 0.958 | [69] 0.958 | [70] 0.945 | [71] 0.931 | [72] 0.958 | [73] 0.942 | [74] 0.948 | [75] 0.964 | [76] 0.93 | [77] 0.928 | [78] 0.933 | [79] 0.958 | [80] 0.865 | [81] 0.893 | [82] 0.92 | [83] 0.956 | [85] 0.952
active: [19] 0.778 | [56] 0.894 | [58] 0.804 | [84] 0.827

COc1ccc2oc(-c3ccccc3OC)cc(=O)c2c1
inactive: locus YHR030C, strain SLT2, active compounds read low 0.875 | locus YHR079C, strain IRE1, active compounds read low 0.911 | locus YJL095W, strain BCK1, active compounds read low 0.889 | locus YJR066W, strain TOR1, active compounds read low 0.851 | locus YLR113W, strain HOG1, active compounds read low 0.966 | locus YNL183C, strain NPR1, active compounds read low 0.883 | locus YOR231W, strain MKK1, active compounds read low 0.91 | locus YPL256C, strain CLN2, active compounds read low 0.936
